Assay [1] in a line: Quantitative High-Throughput drug screen in 47 multiple myeloma cell lines against the NCATS MIPE library collection: MM1R_ATCC cell viability assay (AID 1918981). Further: nearly all actives have a fitted effect of over 35% in size. A digest of the protocol:
(§1)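 qHTS format: cells plated (500/well), pin-dosed with MIPE 4.0 compounds, kept 48 h at 37 °C. Readout was CellTiter-Glo luminescence, median RLU.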

Assay [2] in a line: Quantitative High-Throughput drug screen in 47 multiple myeloma cell lines against the NCATS MIPE library collection: LP1_DSMZ cell viability assay (AID 1918982). Further: nearly all actives have a fitted effect of over 35% in size. A digest of the protocol:
as §1

Assay [3] is described as follows: Quantitative High-Throughput drug screen in 47 multiple myeloma cell lines against the NCATS MIPE library collection: KMS34_JCRB cell viability assay (AID 1918985). Further: nearly all actives have a fitted effect of over 40% in size. A digest of the protocol:
as §1

The nature of assay [4]: Quantitative High-Throughput drug screen in 47 multiple myeloma cell lines against the NCATS MIPE library collection: OCIMY5_PLB cell viability assay (AID 1918988). Further: nearly all actives have a fitted effect of over 65% in size. A digest of the protocol: as §1
The nature of assay [5]: Quantitative High-Throughput drug screen in 47 multiple myeloma cell lines against the NCATS MIPE library collection: OCIMY7_PLB cell viability assay (AID 1918987). Further: nearly all actives have a fitted effect of over 65% in size. Particulars: OCI-MY7 myeloma viability, CellTiter-Glo ATP, 48 h; viability (% of DMSO): at 45.8 µM (top of the series). A digest of the protocol:
as §1
On the technique in general: Cellular ATP, detected with luciferase, serves as a proxy for viable cell number.

Assay [6] in a line: Quantitative High-Throughput drug screen in 47 multiple myeloma cell lines against the NCATS MIPE library collection: OPM1_PLB cell viability assay (AID 1918989). Further: nearly all actives have a fitted effect of over 40% in size. A digest of the protocol:
as §1

The nature of assay [7]: Quantitative High-Throughput drug screen in 47 multiple myeloma cell lines against the NCATS MIPE library collection: MM1S_ATCC cell viability assay (AID 1918980). Further: nearly all actives have a fitted effect of over 45% in size. A digest of the protocol:
as §1

A short description of assay [8]: Quantitative High-Throughput drug screen in 47 multiple myeloma cell lines against the NCATS MIPE library collection: KMS28PE_JCRB cell viability assay (AID 1918983). Further: nearly all actives have a fitted effect of over 35% in size. A digest of the protocol:
as §1

Assay [9] can be described thus: Quantitative High-Throughput drug screen in 47 multiple myeloma cell lines against the NCATS MIPE library collection: L363_DSMZ cell viability assay (AID 1918984). Further: nearly all actives have a fitted effect of over 40% in size. Particulars: L363 myeloma viability, CellTiter-Glo ATP luminescence, 48 h; viability (% of control): at 45.8 µM (top of the series). A digest of the protocol:
as §1

Inconclusive results are not listed. Active and inactive are the calls of the source. The call rests on the fitted dose curve; in most records, active means well fitted cell-killing curve with a large enough effect; inconclusive means small, poorly fitted or top-dose-only effect, or effect the other way; inactive means no such curve, though single readings can be large or run the other way.
Potency means the concentration at half of the fitted maximal effect.

Take `Cc1cnc(-c2cc(N3CCN(C(=O)CCS(C)(=O)=O)CC3)ncc2Cl)c(C)c1`: the Potency is 18.7 µM (active) in assay [1] and 2.96 µM (active) in assay [4]. Further, the Potency result in assay [2] and in [3] was “inactive” in each case.

With `Cc1cc(OCCCS(C)(=O)=O)cc(C)c1-c1cccc(COc2ccc3c(c2)OC[C@H]3CC(=O)O)c1`, the Potency is 6.62 µM (active) in assay [1], 16.6 µM (active) in [2], 18.7 µM (active) in assay [5] and 18.7 µM (active) in assay [6]. In [3], the Potency entry is “inactive”.

On to `CCC(=C(CC)c1ccc(O)cc1)c1ccc(O)cc1`, for which the Potency was 14.8 µM (active) in assay [7], 18.7 µM (active) in assay [8], 23.5 µM (active) in assay [3] and 20.9 µM (active) in assay [4].

With `CCCCN(CCCC)CC(O)c1cc(Cl)cc2c1-c1ccc(Cl)cc1C2=Cc1ccc(Cl)cc1` (stereo not drawn), the Potency is 23.5 µM (active) in assay [7], 26.4 µM (active) in assay [5], 10.5 µM (active) in assay [4] and 18.7 µM (active) in [6]. Further, in assay [9], the Potency entry was “inactive”.

Turning to `N#CC(=C1Nc2ccccc2S1)c1ccnc(OCc2ccc(CN3CCOCC3)cc2)n1`, the Potency in assay [7] was 1.48 µM (active); in assay [9], 0.0372 µM (active); in assay [3], 18.7 µM (active); in assay [4], 8.33 µM (active); in assay [6], 16.6 µM (active).

With `CN(CC=CC#CC(C)(C)C)Cc1cccc2ccccc12`, the Potency result in [7], in assay [8] and in assay [3] was “inactive” each time.

As to `COc1cc2nccc(Oc3ccc(NC(=O)Nc4cc(C)on4)c(Cl)c3)c2cc1OC`, the Potency is 6.62 µM (active) in assay [7], 4.18 µM (active) in [3], 16.6 µM (active) in assay [4] and 20.9 µM (active) in assay [6].

Turning to `COc1cc(F)c(C(C)C)cc1-c1ccc(C(F)(F)F)cc1CN1C(=O)O[C@H](c2cc(C(F)(F)F)cc(C(F)(F)F)c2)[C@@H]1C`, the Potency in [1] was 0.296 µM (active); in assay [2], 0.662 µM (active). Besides, in [6], the Potency entry is “inactive”.

On to `C[C@H]1[C@H](O)O[C@@H]2O[C@@]3(C)CC[C@@H]4[C@H](C)CC[C@@H]1[C@@]24OO3`, for which the Potency is 11.8 µM (active) in assay [7]; 2.35 µM (active) in assay [9]; 1.18 µM (active) in [5]; 5.26 µM (active) in assay [4]; 11.8 µM (active) in [6].

With `CN(C(Cc1ccc(OS(=O)(=O)c2cccc3cnccc23)cc1)C(=O)N1CCN(c2ccccc2)CC1)S(=O)(=O)c1cccc2cnccc12` (stereo not drawn), the Potency in assay [7] is 5.26 µM (active); in assay [8], 10.5 µM (active); in [5] it was 4.69 µM (active); in [4], 13.2 µM (active); in [6], 3.72 µM (active).

Consider `CCC[C@H](N[C@@H](C)C(=O)N1[C@@H]2CCCC[C@H]2C[C@H]1C(=O)O)C(=O)OCC`, for which the Potency in assay [7] is 20.9 µM (active). For the same compound, the Potency result in [8], in assay [3] and in assay [6] was “inactive” each time.

Consider `CCN1CCN(c2ccc(Nc3cc(N(C)C(=O)Nc4c(Cl)c(OC)cc(OC)c4Cl)ncn3)cc2)CC1`, for which the Potency in assay [4] was 13.2 µM (active); in [6] it was 0.0235 µM (active).

In the case of `Nc1ccn([C@@H]2O[C@H](CO)[C@@H](O)[C@H]2O)c(=O)n1`, the Potency result in assay [2], in assay [8], in assay [9], in [4] and in assay [6] was “inactive” in each case.

Regarding `COc1ccc(-c2ccc3ncc4c(c3c2)n(-c2ccc(N3CCNCC3)c(C(F)(F)F)c2)c(=O)n4C)cn1`, the Potency is 0.0066 µM (active) in [8], 0.0059 µM (active) in [5] and 0.0469 µM (active) in [4]. Besides, the Potency entry in [6] was “inactive”.

In the case of `Cn1c(=O)c(Oc2ccc(F)cc2F)cc2cnc(NC3CCOCC3)nc21`, the Potency in [1] was 7.43 µM (active); in [3], 1.32 µM (active); in assay [4] it was 18.7 µM (active).

On to `Cc1ccc(C(=O)N(CCCN)[C@@H](c2nc3cc(Cl)ccc3c(=O)n2Cc2ccccc2)C(C)C)cc1`, for which, in [3], the Potency result was “inactive”.

For `c1ccc(CNc2nc(N3CCOc4ccccc43)nc3c2CCCC3)cc1`, the Potency entry in assay [1], in assay [8], in [9], in assay [5] and in assay [6] was “inactive” in each case.

Regarding `CCOC(=O)[C@@H](N)CCC(=O)N[C@@H](CSCc1ccccc1)C(=O)N[C@@H](C(=O)OCC)c1ccccc1`, the Potency result in assay [8] was “inactive”. For the same compound, in assay [5], the Potency is 23.5 µM (active).

Turning to `CNC(=O)c1ccc2c(C(=Nc3cccc(CN(C)C)c3)c3ccccc3)c(O)[nH]c2c1`, the Potency entry in assay [2] is “inactive”. The Potency was 4.18 µM (active) in [8], 4.18 µM (active) in [9], 5.9 µM (active) in assay [5] and 18.7 µM (active) in [6].

Consider `CN1C(=O)C[C@H](C(=O)N[C@@H](Cc2cnc[nH]2)C(=O)N2CCC[C@@H]2C(N)=O)NC1=O`, for which the Potency result in assay [2], in assay [8], in assay [9] and in [5] was “inactive” each time. Further, the Potency in assay [3] is 2.96 µM (active); in [6] it was 20.9 µM (active).

As to `Cc1ccc(C(=O)N(CCCN)[C@@H](c2oc3cc(Cl)ccc3c(=O)c2Cc2ccccc2)C(C)C)cc1`, the Potency entry in assay [3] and in assay [4] was “inactive” throughout.

For the compound `CSc1cccc(Nc2ncc3cc(-c4c(Cl)cccc4Cl)c(=O)n(C)c3n2)c1`, the Potency in assay [1] is 2.35 µM (active); in assay [8] it was 2.35 µM (active); in [3], 1.48 µM (active); in [5] it was 0.0935 µM (active); in assay [4], 0.296 µM (active).

With `Cc1nn(Cc2ccccc2Cl)c(C)c1CN(C)CC(O)COc1ccc(Cl)cc1` (stereo not drawn), the Potency was 20.9 µM (active) in assay [1], 10.5 µM (active) in [4] and 20.9 µM (active) in assay [6].

`CC1CCN(c2cc(N3CCN(C)CC3)ccc2NC(=O)c2cc(C#N)c[nH]2)CC1`: the Potency in assay [1] and in assay [3] was 20.9 µM (active) throughout. Also, the Potency entry in [6] was “inactive”.

The values above are taken from PubChem BioAssay (NCATS).
